PubChem BioAssay (NCATS)
Results filed as inconclusive are left out. Active and inactive are the calls of the source. Calls follow the shape of the dose curve; as a rule, active = well fitted curve in the direction sought with a large enough effect; inconclusive = small, poorly fitted or top-dose-only effect, or another doubt; inactive = no such curve, though single readings can be large; an effect the other way counts as inactive or inconclusive.

Assay: Cell Proliferation Assay against the HBL1 Cell Line (AID 651646);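 also: cells exposed to compound for 48 h before reading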
Conditions: HBL1 DLBCL cells; at 46.1 µM (top of the series)
How it was run: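 HBL1, 500 cells/well, RPMI no phenol red + 5% FBS; cpd pinned, 48 h 37C/5% CO2; CellTiter-Glo, 15 min RT, luminescence. % activity: DMSO = 100%, bortezomib 9.2 uM final = 0%.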

SMILES | viability, percent of control [%]
COC[C@H]1OC(=O)c2coc3c2[C@@]1(C)C1=C(C3=O)C2CCC(=O)[C@@]2(C)C[C@H]1OC(C)=O (stereo partly specified) | 61.7
CN(C)CCN(C)CCc1ccc(Cl)c(Cl)c1 | 73.4
COC1(CS(=O)c2ccccc2)CCN(CCc2c[nH]c3ccc(F)cc23)CC1 (stereo unspecified) | 108
Cn1cc(C2=C(c3cn(C4CCN(Cc5ccccn5)CC4)c4ccccc34)C(=O)NC2=O)c2ccccc21 | 33.2
Cc1sc2c(c1C)C(c1ccc(Cl)cc1)=N[C@@H](CC(=O)OC(C)(C)C)c1nnc(C)n1-2 | 13.5
CNC(=O)c1ccc(N2C(=S)N(c3ccc(C#N)c(C(F)(F)F)c3)C(=O)C23CCC3)cc1F | 77.6
CC1=C2C[C@@H]3[C@@H](CC=C4C[C@@H](O)CC[C@@]43C)[C@@H]2CC[C@]12O[C@H]1C[C@H](C)CN[C@H]1[C@H]2C | 69.1
CO[C@@H](C(=O)N1Cc2[nH]nc(NC(=O)c3ccc(N4CCN(C)CC4)cc3)c2C1)c1ccccc1 | 77.1
CC(C)n1c(C=C[C@H](O)C[C@H](O)CC(=O)O)c(-c2ccc(F)cc2)c2ccccc21 | 74.8
C[C@]12CCC(=O)C(O)=C1CC[C@@H]1[C@@H]2CC[C@]2(C)C(=O)CC[C@@H]12 | 87.5
O=C(O)C(=O)c1cn(Cc2ccccc2)c2ccc(-c3ccc(OC(F)(F)F)cc3)cc12 | 68.4
COc1ccc(C(=O)c2c(C)n(CCN3CCOCC3)c3ccccc23)cc1 | 50.4
O=c1c(O)c(-c2ccc(O)c(O)c2)oc2cc(O)cc(O)c12 | 56.5
CCCCC/C=C\C/C=C\C/C=C\C/C=C\CCCC(=O)NC1CC1 | 109
Cc1cc(SCc2sc(-c3ccc(C(F)(F)F)c(F)c3)nc2C)ccc1OCC(=O)O | 93.2
C[C@@H]1[C@@H](CC(C[C@H]2O[C@@H]3O[C@]4(C)CC[C@@H]5[C@H](C)CC[C@@H]([C@H]2C)[C@@]35OO4)C[S+](=O)([O-])c2ccc(COC(=O)N(C)C)cc2)O[C@@H]2O[C@]3(C)CC[C@H]4[C@H](C)CC[C@@H]1[C@@]24OO3 (stereo partly specified) | 39.8
CS(=O)c1ccc(-c2nc(-c3ccc(F)cc3)c(-c3ccncc3)[nH]2)cc1 (stereo unspecified) | 100
CC(O)(CS(=O)(=O)c1ccc(F)cc1)C(=O)Nc1ccc(C#N)c(C(F)(F)F)c1 (stereo unspecified) | 95.3
C[C@@H]1[C@@H](C(=O)C[C@H]2O[C@@H]3O[C@]4(C)CC[C@@H]5[C@H](C)CC[C@@H]([C@H]2C)[C@@]35OO4)O[C@@H]2O[C@]3(C)CC[C@H]4[C@H](C)CC[C@@H]1[C@@]24OO3 | 21.3
Cn1c(CCCC(=O)O)nc2cc(N(CCCl)CCCl)ccc21 | 108
CNC(=O)N1N=C(c2ccc(N)cc2)c2cc3c(cc2CC1C)OCO3 (stereo unspecified) | 20

Assay: Cell Proliferation Assay against the TMD8 Cell Line (Caspase readout at 16 hrs) (AID 651712); also: potency is read from the fitted curve at half-maximal effect;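 as to caspase activation: 0% = DMSO and 100% = 9.2 µM bortezomib caspase activation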
Conditions: TMD8 lymphoma cells, caspase activation luminescence; series mostly up to 46.1 µM
How it was run: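 Caspase-Glo luminescence after 16 h compound exposure of TMD8 cells, 37 °C, 5% CO2. Medium: RPMI without phenol red, 5% FBS. Normalisation: DMSO = 0%, bortezomib 9.2 uM final = 100%.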

SMILES | Potency
COc1cc([C@@H]2c3cc4c(cc3[C@H](O)[C@H]3COC(=O)[C@H]23)OCO4)cc(OC)c1OC | 0.0037 µM (active)
CN(C)CCN(C)CCc1ccc(Cl)c(Cl)c1 | inactive
COC1(CS(=O)c2ccccc2)CCN(CCc2c[nH]c3ccc(F)cc23)CC1 (stereo unspecified) | inactive
Cn1cc(C2=C(c3cn(C4CCN(Cc5ccccn5)CC4)c4ccccc34)C(=O)NC2=O)c2ccccc21 | 16.6 µM (active)
Cc1sc2c(c1C)C(c1ccc(Cl)cc1)=N[C@@H](CC(=O)OC(C)(C)C)c1nnc(C)n1-2 | 0.469 µM (active)
CO[C@@H](C(=O)N1Cc2[nH]nc(NC(=O)c3ccc(N4CCN(C)CC4)cc3)c2C1)c1ccccc1 | 13.2 µM (active)
C[C@]12CCC(=O)C(O)=C1CC[C@@H]1[C@@H]2CC[C@]2(C)C(=O)CC[C@@H]12 | inactive
COc1ccc(C(=O)c2c(C)n(CCN3CCOCC3)c3ccccc23)cc1 | 20.9 µM (active)
CCCCC/C=C\C/C=C\C/C=C\C/C=C\CCCC(=O)NC1CC1 | inactive
C[C@@H]1[C@@H](CC(C[C@H]2O[C@@H]3O[C@]4(C)CC[C@@H]5[C@H](C)CC[C@@H]([C@H]2C)[C@@]35OO4)C[S+](=O)([O-])c2ccc(COC(=O)N(C)C)cc2)O[C@@H]2O[C@]3(C)CC[C@H]4[C@H](C)CC[C@@H]1[C@@]24OO3 (stereo partly specified) | 0.209 µM (active)
CC(O)(CS(=O)(=O)c1ccc(F)cc1)C(=O)Nc1ccc(C#N)c(C(F)(F)F)c1 (stereo unspecified) | inactive
Cn1c(CCCC(=O)O)nc2cc(N(CCCl)CCCl)ccc21 | inactive
CNC(=O)N1N=C(c2ccc(N)cc2)c2cc3c(cc2CC1C)OCO3 (stereo unspecified) | 18.7 µM (active)

Assay: Cell Proliferation Assay against the TMD8 Cell Line (Caspase readout at 8 hrs) (AID 651713); also: potency is read from the fitted curve at half-maximal effect;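 as to caspase activation: 0% = DMSO and 100% = 9.2 µM bortezomib caspase signal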
Conditions: TMD8 lymphoma cells, caspase activation luminescence; series mostly up to 46.1 µM
How it was run: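 Apoptosis readout: caspase 3/7 luminescence (Caspase-Glo), 15 min RT. Cells: TMD8, 500/well, RPMI + 5% FBS, no phenol red. Exposure 8 h, 37C. % activity vs DMSO = 0, bortezomib 9.2 uM final = 100.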

SMILES | Potency
COC[C@H]1OC(=O)c2coc3c2[C@@]1(C)C1=C(C3=O)C2CCC(=O)[C@@]2(C)C[C@H]1OC(C)=O (stereo partly specified) | 23.5 µM (active)
CN(C)CCN(C)CCc1ccc(Cl)c(Cl)c1 | inactive
COC1(CS(=O)c2ccccc2)CCN(CCc2c[nH]c3ccc(F)cc23)CC1 (stereo unspecified) | inactive
Cc1sc2c(c1C)C(c1ccc(Cl)cc1)=N[C@@H](CC(=O)OC(C)(C)C)c1nnc(C)n1-2 | 23.5 µM (active)
CNC(=O)c1ccc(N2C(=S)N(c3ccc(C#N)c(C(F)(F)F)c3)C(=O)C23CCC3)cc1F | inactive
CO[C@@H](C(=O)N1Cc2[nH]nc(NC(=O)c3ccc(N4CCN(C)CC4)cc3)c2C1)c1ccccc1 | 16.6 µM (active)
C[C@]12CCC(=O)C(O)=C1CC[C@@H]1[C@@H]2CC[C@]2(C)C(=O)CC[C@@H]12 | inactive
COc1cc(Nc2c(C#N)cnc3cc(OCCCN4CCN(C)CC4)c(OC)cc23)c(Cl)cc1Cl | 20.9 µM (active)
O=C(O)C(=O)c1cn(Cc2ccccc2)c2ccc(-c3ccc(OC(F)(F)F)cc3)cc12 | inactive
COc1ccc(C(=O)c2c(C)n(CCN3CCOCC3)c3ccccc23)cc1 | 26.4 µM (active)
CCCCC/C=C\C/C=C\C/C=C\C/C=C\CCCC(=O)NC1CC1 | inactive
Cc1cc(SCc2sc(-c3ccc(C(F)(F)F)c(F)c3)nc2C)ccc1OCC(=O)O | inactive
C[C@@H]1[C@@H](CC(C[C@H]2O[C@@H]3O[C@]4(C)CC[C@@H]5[C@H](C)CC[C@@H]([C@H]2C)[C@@]35OO4)C[S+](=O)([O-])c2ccc(COC(=O)N(C)C)cc2)O[C@@H]2O[C@]3(C)CC[C@H]4[C@H](C)CC[C@@H]1[C@@]24OO3 (stereo partly specified) | inactive
CC(O)(CS(=O)(=O)c1ccc(F)cc1)C(=O)Nc1ccc(C#N)c(C(F)(F)F)c1 (stereo unspecified) | inactive
C[C@@H]1[C@@H](C(=O)C[C@H]2O[C@@H]3O[C@]4(C)CC[C@@H]5[C@H](C)CC[C@@H]([C@H]2C)[C@@]35OO4)O[C@@H]2O[C@]3(C)CC[C@H]4[C@H](C)CC[C@@H]1[C@@]24OO3 | inactive
Cn1c(CCCC(=O)O)nc2cc(N(CCCl)CCCl)ccc21 | inactive
CNC(=O)N1N=C(c2ccc(N)cc2)c2cc3c(cc2CC1C)OCO3 (stereo unspecified) | inactive
